The supplement of paper PMC10849652
The full data set covers some 7,900 targets. This sample favours those with a hit. About 0.6% of all pairs of compound and target were hits.

Experiments:
Assay in all cases: log2 fold change, soluble protein after heating vs DMSO (PISA); higher = thermal stabilisation; K562 cells, 10 uM, 30 min; active = over 0.2 and 3.5 SD of the protein, either way, in both replicates (recomputed)
[1] = compound: COC1=CC=C(C=C1)CN2C=CC3=C2C=C(C=C3)C(=O)NO
Procedure, shortened: (§1)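 Soluble protein was quantified by TMTpro 16plex LC-MS/MS after channel sums were equalised. It was obtained as the supernatant after 21,000xg for 90 min from pooled aliquots of K562 cells (2×10^6 cells/mL, 10 μM compound, 30 min) heated for 3 min across 48°C-58°C and extracted in PBS with 0.5% NP-40 at 4°C. Thermal stability values are relative to control samples and come from duplicates. They are given as log2 fold changes.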

filanesib = compound: CON(C)C(=O)N1N=C(c2cc(F)ccc2F)S[C@@]1(CCCN)c1ccccc1 [filanesib]
Procedure, shortened: as §1

zotarolimus = compound: CO[C@H]1C[C@@H]2CC[C@@H](C)[C@@](O)(O2)C(=O)C(=O)N2CCCC[C@H]2C(=O)O[C@H]([C@H](C)C[C@@H]2CC[C@H](n3cnnn3)[C@H](OC)C2)CC(=O)[C@H](C)/C=C(\C)[C@@H](O)[C@@H](OC)C(=O)[C@H](C)C[C@H](C)/C=C/C=C/C=C/1C [zotarolimus]
Procedure, shortened: as §1

idasanutlin = compound: COc1cc(C(=O)O)ccc1NC(=O)[C@@H]1N[C@@H](CC(C)(C)C)[C@](C#N)(c2ccc(Cl)cc2F)[C@H]1c1cccc(Cl)c1F [idasanutlin]
Procedure, shortened: as §1

alisertib = compound: COc1cc(Nc2ncc3c(n2)-c2ccc(Cl)cc2C(c2c(F)cccc2OC)=NC3)ccc1C(=O)O [alisertib]
Procedure, shortened: as §1

[2] = compound: COc1cc2nc(-c3cc(F)ccc3O)nc(N[C@@H]3CNC[C@H]3C(C)(C)O)c2cc1OC
Procedure, shortened: as §1

gefitinib = compound: COc1cc2ncnc(Nc3ccc(F)c(Cl)c3)c2cc1OCCCN1CCOCC1 [gefitinib]
Procedure, shortened: as §1

[3] = compound: COc1cccc2cc(-c3nc([C@H]4CC[C@H](C(=O)O)CC4)n4ncnc(N)c34)[nH]c12
Procedure, shortened: as §1

lapatinib = compound: CS(=O)(=O)CCNCc1ccc(-c2ccc3ncnc(Nc4ccc(OCc5cccc(F)c5)c(Cl)c4)c3c2)o1 [lapatinib]
Procedure, shortened: as §1

pictilisib = compound: CS(=O)(=O)N1CCN(Cc2cc3nc(-c4cccc5[nH]ncc45)nc(N4CCOCC4)c3s2)CC1 [pictilisib]
Procedure, shortened: as §1

Measured: log2 fold change

PPIL2 (UniProt Q13356)
inactive: [1] 0.035 | filanesib 0.012 | zotarolimus 0.05 | idasanutlin -0.032 | alisertib 0.01 | [2] 0.131 | gefitinib 0.076 | [3] -0.023 | lapatinib -0.02 | pictilisib 0.028

PCTP (UniProt Q9UKL6)
Sequence of UniProt Q9UKL6 (Q9UKL6 whole entry, looked up): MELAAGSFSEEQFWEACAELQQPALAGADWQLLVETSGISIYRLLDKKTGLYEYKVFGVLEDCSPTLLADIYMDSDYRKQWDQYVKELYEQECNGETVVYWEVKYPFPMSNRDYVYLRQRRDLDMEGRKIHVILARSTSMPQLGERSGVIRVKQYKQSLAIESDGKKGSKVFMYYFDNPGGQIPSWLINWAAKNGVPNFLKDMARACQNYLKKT
active: [2] -0.239 | pictilisib 0.392
inactive: [1] -0.007 | filanesib -0.175 | zotarolimus -0.066 | idasanutlin 0.029 | alisertib -0.081 | gefitinib -0.024 | [3] -0.031 | lapatinib 0.052

PEA15 isoform 2 (UniProt Q15121)
Sequence of UniProt Q15121 (Q15121 whole entry, looked up): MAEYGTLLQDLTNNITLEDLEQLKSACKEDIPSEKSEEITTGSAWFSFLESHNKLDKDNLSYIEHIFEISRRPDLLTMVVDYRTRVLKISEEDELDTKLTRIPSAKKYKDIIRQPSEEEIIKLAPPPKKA
inactive: [1] 0.011 | filanesib -0.079 | zotarolimus 0.05 | idasanutlin -0.02 | alisertib -0.047 | [2] -0.009 | gefitinib 0 | [3] -0.015 | lapatinib -0.003 | pictilisib 0.03

PRIM1 (UniProt P49642)
inactive: [1] 0.04 | filanesib 0.001 | zotarolimus 0.073 | idasanutlin -0.06 | alisertib 0.052 | [2] -0.012 | gefitinib 0.011 | [3] -0.053 | lapatinib 0.007 | pictilisib 0.021

PTGR2 (UniProt Q8N8N7)
Sequence of UniProt Q8N8N7 (Q8N8N7 whole entry, looked up): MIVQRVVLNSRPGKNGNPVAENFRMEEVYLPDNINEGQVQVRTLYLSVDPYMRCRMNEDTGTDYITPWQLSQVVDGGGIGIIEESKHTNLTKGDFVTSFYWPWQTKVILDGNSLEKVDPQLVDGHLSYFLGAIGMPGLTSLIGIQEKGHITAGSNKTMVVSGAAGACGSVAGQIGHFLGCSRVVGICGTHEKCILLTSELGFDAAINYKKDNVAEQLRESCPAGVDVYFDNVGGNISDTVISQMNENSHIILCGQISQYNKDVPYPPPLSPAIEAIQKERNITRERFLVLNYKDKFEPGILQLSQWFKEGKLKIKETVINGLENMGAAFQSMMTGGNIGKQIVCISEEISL
inactive: [1] -0.13 | filanesib -0.155 | zotarolimus 0.195 | idasanutlin 0.122 | alisertib -0.03 | [2] -0.04 | gefitinib 0.035 | [3] 0 | lapatinib 0.125 | pictilisib 0.313

PCGF2 (UniProt P35227)
inactive: [1] -0.039 | filanesib 0.055 | zotarolimus 0.03 | idasanutlin -0.008 | alisertib 0.036 | [2] 0.11 | gefitinib 0.021 | [3] 0.018 | lapatinib -0.058 | pictilisib -0.02

PSMA3 (UniProt P25788)
inactive: [1] 0.015 | filanesib 0.034 | zotarolimus 0.044 | idasanutlin 0.019 | alisertib -0.04 | [2] -0.079 | gefitinib -0.025 | [3] -0.003 | lapatinib 0.062 | pictilisib -0.053

PGGHG (UniProt Q32M88)
inactive: [1] -0.022 | filanesib 0.073 | zotarolimus 0.024 | idasanutlin 0.162 | alisertib -0.123 | [2] 0.082 | gefitinib -0.062 | [3] 0.041 | lapatinib -0.08 | pictilisib 0.042

PLCB3 (UniProt Q01970)
inactive: [1] -0.004 | filanesib -0.118 | zotarolimus 0.007 | idasanutlin -0.044 | alisertib -0.05 | [2] -0.008 | gefitinib -0.003 | [3] 0.013 | lapatinib -0.028 | pictilisib 0.055

PTRH2 (UniProt Q9Y3E5)
Sequence of UniProt Q9Y3E5 (Q9Y3E5 whole entry, looked up): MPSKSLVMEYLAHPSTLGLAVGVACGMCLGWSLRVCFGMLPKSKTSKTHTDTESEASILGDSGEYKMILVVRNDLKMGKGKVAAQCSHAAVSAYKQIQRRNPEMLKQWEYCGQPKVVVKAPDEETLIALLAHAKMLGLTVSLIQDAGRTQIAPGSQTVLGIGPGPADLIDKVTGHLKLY
inactive: filanesib -0.033 | zotarolimus 0.01 | idasanutlin -0.076 | alisertib -0.009 | [2] 0.07 | gefitinib 0.015 | [3] 0.001 | lapatinib 0.012 | pictilisib -0.005
active: [1] 0.403

PDLIM7 (UniProt Q9NR12)
Sequence of UniProt Q9NR12 (Q9NR12 whole entry, looked up): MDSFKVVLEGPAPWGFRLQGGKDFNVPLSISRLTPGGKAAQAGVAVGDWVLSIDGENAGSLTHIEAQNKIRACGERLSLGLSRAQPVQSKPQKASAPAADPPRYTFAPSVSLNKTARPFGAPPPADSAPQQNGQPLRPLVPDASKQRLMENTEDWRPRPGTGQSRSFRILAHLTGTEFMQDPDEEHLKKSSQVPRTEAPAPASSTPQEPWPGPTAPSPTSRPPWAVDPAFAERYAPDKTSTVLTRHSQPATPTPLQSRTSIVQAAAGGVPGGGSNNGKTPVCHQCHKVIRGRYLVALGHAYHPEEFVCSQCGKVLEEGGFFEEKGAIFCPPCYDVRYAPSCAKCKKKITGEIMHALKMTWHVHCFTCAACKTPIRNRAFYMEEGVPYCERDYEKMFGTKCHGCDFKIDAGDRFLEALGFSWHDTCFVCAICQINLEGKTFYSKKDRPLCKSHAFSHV
inactive: [1] 0.055 | filanesib 0.014 | zotarolimus 0.014 | idasanutlin -0.042 | alisertib -0.06 | [2] 0.03 | gefitinib -0.104 | [3] 0.012 | lapatinib 0.012 | pictilisib -0.046

POLR2I (UniProt P36954)
inactive: [1] -0.012 | filanesib 0.041 | zotarolimus -0.017 | idasanutlin 0.029 | alisertib 0.061 | [2] 0.076 | gefitinib -0.003 | [3] 0.062 | lapatinib -0.006 | pictilisib -0.041

PSPC1 (UniProt Q8WXF1)
inactive: [1] 0.008 | filanesib 0.048 | zotarolimus 0.026 | idasanutlin 0.03 | alisertib -0.084 | [2] -0.146 | gefitinib 0.061 | [3] -0.042 | lapatinib 0.152 | pictilisib -0.081

PPP2R5C isoform 4 (UniProt Q13362)
inactive: [1] 0.125 | filanesib -0.018 | zotarolimus -0.019 | idasanutlin 0.017 | alisertib 0.031 | [2] 0.155 | gefitinib -0.004 | [3] 0.002 | lapatinib 0.053 | pictilisib 0.021

PNN (UniProt Q9H307)
Sequence of UniProt Q9H307 (Q9H307 whole entry, looked up): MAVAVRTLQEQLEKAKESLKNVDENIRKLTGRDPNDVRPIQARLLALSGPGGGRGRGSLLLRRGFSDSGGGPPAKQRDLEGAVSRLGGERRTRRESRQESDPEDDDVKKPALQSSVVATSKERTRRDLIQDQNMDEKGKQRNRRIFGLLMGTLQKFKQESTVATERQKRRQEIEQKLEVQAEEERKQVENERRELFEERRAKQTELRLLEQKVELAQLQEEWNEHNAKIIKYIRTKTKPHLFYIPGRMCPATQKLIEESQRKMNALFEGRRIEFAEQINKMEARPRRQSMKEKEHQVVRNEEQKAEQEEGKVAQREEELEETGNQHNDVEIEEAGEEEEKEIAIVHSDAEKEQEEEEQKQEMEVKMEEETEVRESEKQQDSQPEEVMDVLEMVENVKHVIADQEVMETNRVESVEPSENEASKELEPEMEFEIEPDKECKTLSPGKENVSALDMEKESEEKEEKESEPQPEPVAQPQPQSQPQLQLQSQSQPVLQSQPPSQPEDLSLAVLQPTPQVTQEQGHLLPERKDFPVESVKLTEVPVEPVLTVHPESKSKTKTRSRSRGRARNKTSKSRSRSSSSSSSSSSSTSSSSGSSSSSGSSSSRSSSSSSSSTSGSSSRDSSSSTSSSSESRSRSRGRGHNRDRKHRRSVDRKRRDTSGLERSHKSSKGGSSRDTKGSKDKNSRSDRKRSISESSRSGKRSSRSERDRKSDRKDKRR
inactive: [1] -0.004 | filanesib 0.083 | zotarolimus -0.047 | idasanutlin 0.125 | alisertib -0.017 | [2] -0.14 | gefitinib 0.031 | [3] 0.056 | lapatinib -0.037 | pictilisib -0.015

PPP1R35 (UniProt Q8TAP8)
inactive: [1] 0.003 | filanesib 0.026 | zotarolimus -0.004 | idasanutlin 0.196 | alisertib -0.003 | [2] -0.125 | gefitinib 0.027 | [3] 0.083 | lapatinib 0.011 | pictilisib -0.068

PRKAA1 isoform 2 (UniProt Q13131)
inactive: [1] 0.029 | filanesib -0.043 | zotarolimus -0.007 | idasanutlin 0.013 | alisertib -0.047 | [2] -0.014 | gefitinib 0.004 | [3] 0.016 | lapatinib -0.008 | pictilisib -0.03

PSMB6 (UniProt P28072)
inactive: [1] -0.055 | filanesib 0.075 | zotarolimus -0.018 | idasanutlin 0.044 | alisertib -0.062 | [2] -0.014 | gefitinib -0.027 | [3] 0.018 | lapatinib 0.035 | pictilisib -0.017

PTMA (UniProt P06454)
Sequence of UniProt P06454 (P06454 whole entry, looked up): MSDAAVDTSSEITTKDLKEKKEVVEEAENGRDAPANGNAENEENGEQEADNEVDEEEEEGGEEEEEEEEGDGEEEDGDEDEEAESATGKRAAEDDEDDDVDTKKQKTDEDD
active: alisertib -0.596
inactive: [1] 0.118 | filanesib -0.093 | zotarolimus -0.054 | idasanutlin -0.045 | [2] -0.049 | gefitinib 0.029 | [3] 0.043 | lapatinib -0.016 | pictilisib 0.001

POLR2M (UniProt P0CAP2)
active: pictilisib -0.254
inactive: [1] -0.025 | filanesib -0.004 | zotarolimus -0.05 | idasanutlin -0.022 | alisertib -0.015 | [2] 0.094 | gefitinib -0.08 | [3] 0.054 | lapatinib -0.044

PRKCD (UniProt Q05655)
inactive: [1] -0.019 | filanesib -0.004 | zotarolimus 0.032 | idasanutlin -0.017 | alisertib 0.037 | [2] -0.003 | gefitinib -0.002 | [3] 0.074 | lapatinib 0.02 | pictilisib 0.026

PAK4 (UniProt O96013)
inactive: [1] -0.106 | filanesib 0.068 | zotarolimus 0.03 | idasanutlin -0.021 | alisertib 0.153 | [2] 0.195 | gefitinib 0 | [3] 0.075 | lapatinib -0.047 | pictilisib 0.072

PRKCE (UniProt Q02156)
inactive: [1] -0.024 | filanesib -0.082 | zotarolimus 0 | idasanutlin -0.085 | alisertib -0.078 | [2] 0.012 | gefitinib 0.029 | [3] -0.104 | lapatinib 0.025 | pictilisib 0.099

PPID (UniProt Q08752)
inactive: [1] 0.041 | filanesib 0 | zotarolimus 0.056 | idasanutlin -0.055 | alisertib -0.009 | [2] 0.093 | gefitinib 0.112 | [3] -0.091 | lapatinib -0.041 | pictilisib 0.039

PDS5B (UniProt Q9NTI5)
Sequence of UniProt Q9NTI5 (Q9NTI5 whole entry, looked up): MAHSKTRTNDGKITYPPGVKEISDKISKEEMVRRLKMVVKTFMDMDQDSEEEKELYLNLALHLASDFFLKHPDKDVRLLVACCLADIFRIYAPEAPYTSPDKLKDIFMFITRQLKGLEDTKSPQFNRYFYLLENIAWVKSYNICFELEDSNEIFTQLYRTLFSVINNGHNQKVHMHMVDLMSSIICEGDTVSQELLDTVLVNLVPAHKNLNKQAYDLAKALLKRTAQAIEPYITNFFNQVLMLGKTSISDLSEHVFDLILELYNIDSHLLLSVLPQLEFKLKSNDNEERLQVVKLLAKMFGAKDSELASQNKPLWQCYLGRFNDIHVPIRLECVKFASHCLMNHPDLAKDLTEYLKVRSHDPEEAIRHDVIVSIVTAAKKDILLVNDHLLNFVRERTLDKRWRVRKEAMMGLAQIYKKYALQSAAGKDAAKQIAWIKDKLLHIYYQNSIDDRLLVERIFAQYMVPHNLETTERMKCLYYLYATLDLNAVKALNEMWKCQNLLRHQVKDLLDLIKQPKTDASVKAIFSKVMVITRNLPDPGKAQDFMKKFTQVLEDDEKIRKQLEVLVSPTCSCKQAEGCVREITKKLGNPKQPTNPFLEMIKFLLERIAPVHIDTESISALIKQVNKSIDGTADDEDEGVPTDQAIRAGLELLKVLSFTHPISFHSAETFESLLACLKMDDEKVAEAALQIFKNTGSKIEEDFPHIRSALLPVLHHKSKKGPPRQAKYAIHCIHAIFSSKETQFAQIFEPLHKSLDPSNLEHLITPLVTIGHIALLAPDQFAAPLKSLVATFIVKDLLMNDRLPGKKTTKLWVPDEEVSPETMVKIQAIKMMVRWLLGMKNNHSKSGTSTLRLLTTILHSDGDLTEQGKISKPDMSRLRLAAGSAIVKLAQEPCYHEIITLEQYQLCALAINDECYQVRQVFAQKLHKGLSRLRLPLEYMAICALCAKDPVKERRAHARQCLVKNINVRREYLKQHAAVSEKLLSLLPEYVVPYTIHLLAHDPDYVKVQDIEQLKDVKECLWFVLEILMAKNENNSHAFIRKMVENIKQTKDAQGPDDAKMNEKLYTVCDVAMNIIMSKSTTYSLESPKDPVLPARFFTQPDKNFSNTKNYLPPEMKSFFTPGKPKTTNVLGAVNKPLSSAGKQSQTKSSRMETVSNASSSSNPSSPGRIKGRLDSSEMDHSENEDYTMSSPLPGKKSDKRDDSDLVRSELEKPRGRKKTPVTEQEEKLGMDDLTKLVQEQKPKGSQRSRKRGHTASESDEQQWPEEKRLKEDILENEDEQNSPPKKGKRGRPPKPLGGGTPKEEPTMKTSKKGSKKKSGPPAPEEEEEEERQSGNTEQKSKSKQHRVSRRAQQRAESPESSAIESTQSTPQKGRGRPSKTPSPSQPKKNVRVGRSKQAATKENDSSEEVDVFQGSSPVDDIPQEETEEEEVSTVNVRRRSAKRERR
inactive: [1] 0.065 | filanesib 0.104 | zotarolimus 0.037 | idasanutlin -0.07 | alisertib -0.05 | [2] -0.188 | gefitinib 0.123 | [3] 0.078 | lapatinib -0.206 | pictilisib 0.066

POLR2K (UniProt P53803)
inactive: [1] -0.052 | filanesib 0.071 | zotarolimus -0.05 | idasanutlin -0.101 | alisertib -0.005 | [2] 0.134 | gefitinib -0.012 | [3] -0.213 | lapatinib 0.003 | pictilisib 0.117

POGZ (UniProt Q7Z3K3)
Sequence of UniProt Q7Z3K3 (Q7Z3K3 whole entry, looked up): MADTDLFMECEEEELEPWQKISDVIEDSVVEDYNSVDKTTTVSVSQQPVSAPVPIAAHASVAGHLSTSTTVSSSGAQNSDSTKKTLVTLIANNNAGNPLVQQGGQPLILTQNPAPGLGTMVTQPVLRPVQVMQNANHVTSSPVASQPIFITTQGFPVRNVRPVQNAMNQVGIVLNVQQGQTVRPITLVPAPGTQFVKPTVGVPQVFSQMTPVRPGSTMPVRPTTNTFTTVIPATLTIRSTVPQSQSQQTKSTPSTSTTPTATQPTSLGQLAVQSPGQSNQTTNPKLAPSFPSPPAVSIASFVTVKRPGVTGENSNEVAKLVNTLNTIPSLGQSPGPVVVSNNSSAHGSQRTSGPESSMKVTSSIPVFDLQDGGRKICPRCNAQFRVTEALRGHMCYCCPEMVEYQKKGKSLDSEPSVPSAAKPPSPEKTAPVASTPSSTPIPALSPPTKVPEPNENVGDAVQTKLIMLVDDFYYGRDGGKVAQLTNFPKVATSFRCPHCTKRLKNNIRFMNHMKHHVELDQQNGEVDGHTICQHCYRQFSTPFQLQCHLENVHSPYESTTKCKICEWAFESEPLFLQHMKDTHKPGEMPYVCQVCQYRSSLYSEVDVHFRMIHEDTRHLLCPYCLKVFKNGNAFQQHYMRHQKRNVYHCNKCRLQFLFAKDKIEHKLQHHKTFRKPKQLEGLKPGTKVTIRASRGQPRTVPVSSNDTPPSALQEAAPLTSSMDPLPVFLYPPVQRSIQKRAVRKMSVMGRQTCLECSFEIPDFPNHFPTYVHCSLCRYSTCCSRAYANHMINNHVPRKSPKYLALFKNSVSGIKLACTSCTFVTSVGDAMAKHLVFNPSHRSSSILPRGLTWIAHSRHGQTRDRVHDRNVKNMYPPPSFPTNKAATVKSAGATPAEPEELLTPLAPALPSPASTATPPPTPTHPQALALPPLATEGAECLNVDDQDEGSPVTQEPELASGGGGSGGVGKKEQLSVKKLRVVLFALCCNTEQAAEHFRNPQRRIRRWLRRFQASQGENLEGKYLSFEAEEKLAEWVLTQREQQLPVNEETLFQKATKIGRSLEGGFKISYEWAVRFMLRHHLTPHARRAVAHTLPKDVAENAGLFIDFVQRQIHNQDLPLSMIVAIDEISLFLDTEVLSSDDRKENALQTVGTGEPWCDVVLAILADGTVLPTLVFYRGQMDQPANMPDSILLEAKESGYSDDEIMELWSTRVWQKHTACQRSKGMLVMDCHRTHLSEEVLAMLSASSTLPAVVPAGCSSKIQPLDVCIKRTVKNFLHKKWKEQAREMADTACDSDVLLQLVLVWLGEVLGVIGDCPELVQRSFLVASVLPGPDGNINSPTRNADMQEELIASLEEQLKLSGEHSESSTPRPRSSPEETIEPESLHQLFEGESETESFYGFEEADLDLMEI
inactive: [1] -0.066 | filanesib -0.021 | zotarolimus 0.008 | idasanutlin 0.01 | [2] 0.095 | lapatinib -0.086 | pictilisib 0.082

PRG4 (UniProt Q92954)
active: zotarolimus -0.955
inactive: [1] 0.17 | filanesib 0.081 | idasanutlin 0.174 | alisertib 0.01 | gefitinib 0.034 | [3] 0.229 | pictilisib -0.062
